Reference: PubChem BioAssay AID1347426 (Functional Genomics Laboratory (NCATS/FGL), 2020)
In all, about 31,000 sequences went through this assay and about 1,400 (4.5%) were called active. This is one part of a sample in which actives are shown more often than they occur.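 Rule for the calls: active = median seed-adjusted z-score above 1 or below -1; inactive = the rest.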

test: Novel Modifiers of Survival Motor Neuron (SMN) Protein: Gene Identification via Genome-wide siRNA Screen; details: HEK293T SMN2-luciferase reporter, siRNA knockdown, 72 h; actives lie on both sides;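 note: luminescence tracks full-length SMN protein made from the SMN2 reporter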
Procedure, shortened: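 HEK293T cells stably carrying an SMN2 promoter/splicing cassette–luciferase reporter were reverse-transfected with 1 pmol siRNA per well (druggable-genome library, 3 siRNAs per gene) and grown 72 h at 37 °C. Luminescence, normalized to negative-control siRNA and log10-transformed, was scored as MAD.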

Q: Which median seed-adjusted z-score does the source give for GCUGUAAACAGUCAUCAGATT against ZNF180 here?
A: 0 (inactive)

Q: Which median seed-adjusted z-score does the source give for CAUCAGUCAUAAUGCCUAUTT against MAP1D here?
A: 0.155 (inactive)

Q: For GGUUUUUCCGCCAACUAGATT against CAPS, which median seed-adjusted z-score is on record?
A: -1.25 (active)

Q: With GAGUCUGUGGUGUACCUAATT against SALL4 as the sequence, how does the median seed-adjusted z-score read?
A: -0.344 (inactive)

Q: With GCACCGAGCUUUACAGUGUTT against LARP1 as the sequence, how does the median seed-adjusted z-score read?
A: 0.251 (inactive)

Q: Which median seed-adjusted z-score does the source give for GAAUAUGGGUUGGCCUAUATT against ZNF655 here?
A: -0.156 (inactive)

Q: Which median seed-adjusted z-score does the source give for AAGUCGGAAUAGAAUGGAATT against COX7B here?
A: -1.16 (active)

Q: With GACUAGUACUUACGGCUUUTT against RBM15 as the sequence, how does the median seed-adjusted z-score read?
A: -0.409 (inactive)

Q: For CCAGGGACCAAGAGAAAGATT against RCE1, which median seed-adjusted z-score is on record?
A: -1.19 (active)

Q: Which median seed-adjusted z-score does the source give for GAACUAUGAAUAAAGCUUUTT against HAGHL here?
A: -0.334 (inactive)

Q: Which median seed-adjusted z-score does the source give for GGGCAUCGCUAAACCCAAATT against LIF here?
A: 0.273 (inactive)

Q: With GGAACAAGUAUUUAGGAAATT against CAPSL as the sequence, how does the median seed-adjusted z-score read?
A: -0.168 (inactive)

Q: Which median seed-adjusted z-score does the source give for UGGUCAACUAGAAUACAUATT against RGPD5 here?
A: -0.0931 (inactive)

Q: With GCAAGGACCCAACAACCAATT against TTC9 as the sequence, how does the median seed-adjusted z-score read?
A: -0.173 (inactive)

Q: Which median seed-adjusted z-score does the source give for GAACUAAGCACUACUCUAATT against DRP2 here?
A: -0.0555 (inactive)

Q: For CUAACGUAGAGGAAGCAUUTT against RAB11B, which median seed-adjusted z-score is on record?
A: -0.857 (inactive)

Q: For GGAGAACUACCAGAACCUUTT against ZNF74, which median seed-adjusted z-score is on record?
A: 1.17 (active)

Q: For GCAUGCAGCCUUGAAGAUATT against CRYZL1, which median seed-adjusted z-score is on record?
A: 0.0481 (inactive)

Q: With GGAUCGUAGUGAAACCGAUTT against DDX17 as the sequence, how does the median seed-adjusted z-score read?
A: 0.231 (inactive)

Q: For UGUUGACACUUUUAUCCAATT against ANAPC11, which median seed-adjusted z-score is on record?
A: -0.581 (inactive)

Q: For GUCCUUAUCUUUGCAAAUATT against ARL5B, which median seed-adjusted z-score is on record?
A: -0.506 (inactive)

Q: With GGUACAUCAUGAUAGAACATT against ABCD2 as the sequence, how does the median seed-adjusted z-score read?
A: -0.102 (inactive)

Q: Which median seed-adjusted z-score does the source give for UCUACGACGUGGACGGUAATT against RCVRN here?
A: 0.562 (inactive)

Q: With GCAUGUUAUCGAAGGGUUUTT against PHC2 as the sequence, how does the median seed-adjusted z-score read?
A: 0.177 (inactive)

Q: Which median seed-adjusted z-score does the source give for GGGAAGCACUGGUCGAAGATT against DTD1 here?
A: -1.58 (active)

Q: For GACUCGUUGUUGGUCUAAATT against MAP3K7, which median seed-adjusted z-score is on record?
A: -0.23 (inactive)

Q: For CGAGUUAGCAAGUUCAGCATT against CTRL, which median seed-adjusted z-score is on record?
A: 0.0758 (inactive)

Q: Which median seed-adjusted z-score does the source give for GGGAAGUGGUAAAUAAAGATT against MCM7 here?
A: 0.0993 (inactive)

Q: For CGGUGAAGGUGCUAAAGGATT against RAD23A, which median seed-adjusted z-score is on record?
A: -1.13 (active)

Q: For GACGGCCUCUAUUACCUCUTT against LTB, which median seed-adjusted z-score is on record?
A: 0.646 (inactive)

Q: For GUAGGAUUGUUUAGUGUAATT against CACNA1D, which median seed-adjusted z-score is on record?
A: -0.0856 (inactive)

Q: Which median seed-adjusted z-score does the source give for GCAGACCACCUGAAUAUGATT against TRO here?
A: 2.04 (active)

Q: For GGAGAACCAGUGGAAUUCATT against LIN28B, which median seed-adjusted z-score is on record?
A: 0.407 (inactive)

Q: With CCAGUUCUUUAGGAUCUAUTT against GPR141 as the sequence, how does the median seed-adjusted z-score read?
A: -0.777 (inactive)

Q: With GAACCAACCUGUCAAGUGATT against SELL as the sequence, how does the median seed-adjusted z-score read?
A: 0.554 (inactive)

Q: For GAGUCACUUCUAAUAAACATT against FOLR2, which median seed-adjusted z-score is on record?
A: -0.0835 (inactive)

Q: Which median seed-adjusted z-score does the source give for CCACAUCAACAGUGCCUUUTT against ACOT11 here?
A: 0.636 (inactive)

Q: With GGCGAUUAGGAAACAUGAATT against PRKX as the sequence, how does the median seed-adjusted z-score read?
A: 0.0341 (inactive)

Q: Which median seed-adjusted z-score does the source give for GCGAAUGAGUGGUAGAGGATT against ARHGAP21 here?
A: 0.229 (inactive)

Q: Which median seed-adjusted z-score does the source give for GGCGAACUGUUUUAGAAGATT against CCNB2 here?
A: 0.0328 (inactive)

Q: Which median seed-adjusted z-score does the source give for CAAGGGUAUUAUUCGAGUUTT against PPP1R3A here?
A: -0.241 (inactive)

Q: For CAUGGACGAGAUCAAGGAATT against AGXT, which median seed-adjusted z-score is on record?
A: 0.017 (inactive)

Q: With ACUCAACUCUGAUACUCCATT against DMRTC2 as the sequence, how does the median seed-adjusted z-score read?
A: 0 (inactive)

Q: For GACCUCACGUUGUCGAAGATT against GTPBP4, which median seed-adjusted z-score is on record?
A: 1.01 (active)

Q: With GGAACGAGAUUGUCAGAUUTT against POLR2B as the sequence, how does the median seed-adjusted z-score read?
A: -4.81 (active)

Q: For GCAUUACCGCGAUGAAUUATT against DNAI1, which median seed-adjusted z-score is on record?
A: -0.783 (inactive)

Q: With ACUUUGCAAUCGCUCAAAATT against NPTX1 as the sequence, how does the median seed-adjusted z-score read?
A: -0.117 (inactive)

Q: With GGAAGAAGGUAUUCCGUAUTT against CHD5 as the sequence, how does the median seed-adjusted z-score read?
A: -0.195 (inactive)

Q: Which median seed-adjusted z-score does the source give for AGACCUCGAUUUCACAGUATT against PRMT8 here?
A: 0 (inactive)

Q: With AGAGGAUCCUGAACUCCAATT against MYO19 as the sequence, how does the median seed-adjusted z-score read?
A: 0.0987 (inactive)

Q: With CAAAGAUCAUGAUAUUCCATT against JUB as the sequence, how does the median seed-adjusted z-score read?
A: -0.0898 (inactive)

Q: Which median seed-adjusted z-score does the source give for CGACUACAUGUUCAAGAUUTT against RAB3A here?
A: -0.0787 (inactive)

Q: For GCUGAAGGCUUAUGAGUAUTT against KCNV2, which median seed-adjusted z-score is on record?
A: -1.13 (active)

Q: With GGAAGAUUGUCGCUCCUCATT against TFAP2C as the sequence, how does the median seed-adjusted z-score read?
A: 1.28 (active)

Q: Which median seed-adjusted z-score does the source give for GGAGAGACAUCGUCAGCUATT against AGXT here?
A: 0.017 (inactive)

Q: Which median seed-adjusted z-score does the source give for GUACGUUGUAUGUUAAACATT against SLC12A2 here?
A: -0.4 (inactive)

Q: Which median seed-adjusted z-score does the source give for GAUAGAAGCAUGGAAUUGATT against MRS2 here?
A: 1.38 (active)

Q: With CCCUUAAUAGAGAGAGUUATT against AADAT as the sequence, how does the median seed-adjusted z-score read?
A: 0.0891 (inactive)

Q: With GAAGCAAUCUGGGAAGAGATT against MOCS3 as the sequence, how does the median seed-adjusted z-score read?
A: -0.496 (inactive)

Q: With GAGUCAACCCAUACAUUAATT against PLS1 as the sequence, how does the median seed-adjusted z-score read?
A: -0.0715 (inactive)

Q: With GGAGUGCACGAGACAUUCATT against FAH as the sequence, how does the median seed-adjusted z-score read?
A: -0.0836 (inactive)

Q: With GCUCAUCCACUAUAACCAUTT against CA10 as the sequence, how does the median seed-adjusted z-score read?
A: 0.255 (inactive)

Q: With GGCCGUUUGUCAUUCCCUUTT against CBFA2T3 as the sequence, how does the median seed-adjusted z-score read?
A: -0.135 (inactive)

Q: With GCGUGAUCCUUGCCUCUAATT against GDPD4 as the sequence, how does the median seed-adjusted z-score read?
A: 0.0109 (inactive)

Q: For GGACUCACCAAAUAGAUCATT against ZNF818, which median seed-adjusted z-score is on record?
A: -0.223 (inactive)

Q: For GCUUUGACCGUGUCCGAAATT against STT3A, which median seed-adjusted z-score is on record?
A: 0 (inactive)

Q: For GCACUUUACCAUUAGACAATT against LDB2, which median seed-adjusted z-score is on record?
A: -0.0847 (inactive)

Q: Which median seed-adjusted z-score does the source give for CCUCGGCUCCAGCAAAUCATT against CACNB1 here?
A: 0.225 (inactive)

Q: With CCAGGAGAAAUAUAAGUCATT against ZNF627 as the sequence, how does the median seed-adjusted z-score read?
A: 0.204 (inactive)
